Data on 50 sequences can be found in publication PMC11006913.

Among the targets are CRX (Homo sapiens, UniProt O43186 26-111, R41L); ALX1 (Homo sapiens, UniProt Q15699 118-204); HOXA4 (Homo sapiens, UniProt Q00056 201-287, W262F); ALX3 (Homo sapiens, UniProt O95076 139-225, N203S); HOXA2 (Homo sapiens, UniProt O43364 129-215); NKX2-5 (Homo sapiens, UniProt P52952 125-210).
Common to all, as to assay: PBM; 200 nM protein, PBS
Details in all cases: dsDNA, one strand shown

Test [1] deals with NKX3-2 (Homo sapiens, UniProt P78367 192-278, P234S).
Sequence of NKX3-2 (Homo sapiens, UniProt P78367 192-278, P234S) (P78367 192-278 P234S): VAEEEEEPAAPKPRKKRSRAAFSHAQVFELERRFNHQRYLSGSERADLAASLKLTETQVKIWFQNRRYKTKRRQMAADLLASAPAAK
Test [2] deals with NKX3-2 (Homo sapiens, UniProt P78367 192-278).
Sequence of NKX3-2 (Homo sapiens, UniProt P78367 192-278) (P78367 192-278): as the sequence (P78367 192-278 P234S) above, with S43P counted along it

Sequence of CRX (O43186 26-111 R41L): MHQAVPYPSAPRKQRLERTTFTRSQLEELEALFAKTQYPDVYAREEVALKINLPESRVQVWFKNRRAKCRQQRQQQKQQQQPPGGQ
Sequence of HOXA2 (O43364 129-215): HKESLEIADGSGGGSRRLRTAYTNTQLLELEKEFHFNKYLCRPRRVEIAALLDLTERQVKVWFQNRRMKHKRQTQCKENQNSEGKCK
Sequence of HOXA4 (Q00056 201-287 W262F): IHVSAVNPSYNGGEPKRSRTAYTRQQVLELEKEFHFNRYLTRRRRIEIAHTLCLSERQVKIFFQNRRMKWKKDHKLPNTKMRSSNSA
Sequence of ALX1 (Q15699 118-204): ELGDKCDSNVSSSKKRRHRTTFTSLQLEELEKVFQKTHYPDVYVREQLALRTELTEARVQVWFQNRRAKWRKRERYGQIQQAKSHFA
Sequence of NKX2-5 (P52952 125-210): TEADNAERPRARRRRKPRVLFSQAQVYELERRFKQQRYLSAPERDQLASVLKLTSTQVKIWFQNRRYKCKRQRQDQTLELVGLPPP
Sequence of ALX3 (O95076 139-225 N203S): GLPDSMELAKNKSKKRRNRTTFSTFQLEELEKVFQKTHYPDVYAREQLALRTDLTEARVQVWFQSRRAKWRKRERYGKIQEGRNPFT

Regarding AAGTATAC, the binding signal in the test with NKX3-2 [1] is 11.6 upbm affinity estimate (log intensity, higher = more binding, comparable within an allelic series); with NKX3-2 [2] it was 11.7 upbm affinity estimate (log intensity, higher = more binding, comparable within an allelic series). Take CTAATGCC: the binding signal in the test with CRX was 10.1 upbm affinity estimate (log intensity, higher = more binding, comparable within an allelic series). GGGCGGAA: the binding signal is 10.7 upbm affinity estimate (log intensity, higher = more binding, comparable within an allelic series) in the test with NKX3-2 [1] and 10.7 upbm affinity estimate (log intensity, higher = more binding, comparable within an allelic series) with NKX3-2 [2].

Regarding CTTTATCC, the binding signal with CRX was 10.7 upbm affinity estimate (log intensity, higher = more binding, comparable within an allelic series).

With GGTGTTAA, in the test with CRX, the binding signal was 10.2 upbm affinity estimate (log intensity, higher = more binding, comparable within an allelic series). For the sequence GAGATTAC, the binding signal with CRX is 12.3 upbm affinity estimate (log intensity, higher = more binding, comparable within an allelic series). Still for that read-out and setting: with CAGATTAC the figure was 12.3 upbm affinity estimate (log intensity, higher = more binding, comparable within an allelic series); with GCTAAGAC, 10.2 upbm affinity estimate (log intensity, higher = more binding, comparable within an allelic series).

For CTAAGCCA, the binding signal in the test with CRX is 10.7 upbm affinity estimate (log intensity, higher = more binding, comparable within an allelic series). Take AGCTTAAG: the binding signal with CRX is 11.6 upbm affinity estimate (log intensity, higher = more binding, comparable within an allelic series).

Consider CTTAATAC, for which the binding signal with CRX is 11.3 upbm affinity estimate (log intensity, higher = more binding, comparable within an allelic series). As for CGCATTAG, the binding signal with CRX is 10.4 upbm affinity estimate (log intensity, higher = more binding, comparable within an allelic series). Still for that read-out and setting: under ATAAGCCG stands 12.3 upbm affinity estimate (log intensity, higher = more binding, comparable within an allelic series); under TAAGACGA, 10.2 upbm affinity estimate (log intensity, higher = more binding, comparable within an allelic series). Still for that read-out and setting: under CGTCTTAA stands 10.7 upbm affinity estimate (log intensity, higher = more binding, comparable within an allelic series); under ACTAAGCT, 11.4 upbm affinity estimate (log intensity, higher = more binding, comparable within an allelic series). Same read-out and setting: with ATTAAGCG the figure was 10.8 upbm affinity estimate (log intensity, higher = more binding, comparable within an allelic series). On to ACTAATAC, for which the binding signal in the test with CRX was 10.7 upbm affinity estimate (log intensity, higher = more binding, comparable within an allelic series). Take AGTATTAG: the binding signal with CRX was 10.8 upbm affinity estimate (log intensity, higher = more binding, comparable within an allelic series). Same read-out and setting: under CCTAATAC stands 10.6 upbm affinity estimate (log intensity, higher = more binding, comparable within an allelic series). On to CCCCCAAA, for which the binding signal was 10.7 upbm affinity estimate (log intensity, higher = more binding, comparable within an allelic series) with NKX3-2 [1] and 10.7 upbm affinity estimate (log intensity, higher = more binding, comparable within an allelic series) with NKX3-2 [2]. Regarding CTAATACC, the binding signal with CRX was 11.2 upbm affinity estimate (log intensity, higher = more binding, comparable within an allelic series). Regarding GGCTCCCC, the binding signal with NKX3-2 [1] was 10.6 upbm affinity estimate (log intensity, higher = more binding, comparable within an allelic series); with NKX3-2 [2] it was 10.6 upbm affinity estimate (log intensity, higher = more binding, comparable within an allelic series). Consider ACTAAGAC, for which the binding signal in the test with CRX was 10.1 upbm affinity estimate (log intensity, higher = more binding, comparable within an allelic series). The same measure, in the same setting: under CTTAATGC stands 11 upbm affinity estimate (log intensity, higher = more binding, comparable within an allelic series); under GCATTAGC, 10.5 upbm affinity estimate (log intensity, higher = more binding, comparable within an allelic series); under ATAATCTA, 12.4 upbm affinity estimate (log intensity, higher = more binding, comparable within an allelic series). GCTTAAGA: the binding signal in the test with CRX was 11.1 upbm affinity estimate (log intensity, higher = more binding, comparable within an allelic series). Take CGGCTTAG: the binding signal in the test with CRX was 11.9 upbm affinity estimate (log intensity, higher = more binding, comparable within an allelic series). Turning to GCCACTCA, the binding signal with NKX3-2 [1] was 12.6 upbm affinity estimate (log intensity, higher = more binding, comparable within an allelic series); with NKX3-2 [2] it was 12.7 upbm affinity estimate (log intensity, higher = more binding, comparable within an allelic series). With CCTAAGCC, the binding signal with CRX is 11.2 upbm affinity estimate (log intensity, higher = more binding, comparable within an allelic series).

Turning to ATCTTAAG, in the test with CRX, the binding signal is 10.8 upbm affinity estimate (log intensity, higher = more binding, comparable within an allelic series). Turning to ACGCTTAA, in the test with CRX, the binding signal was 10.3 upbm affinity estimate (log intensity, higher = more binding, comparable within an allelic series).

As to CCGCTTAA, the binding signal in the test with CRX is 10.9 upbm affinity estimate (log intensity, higher = more binding, comparable within an allelic series). On the same count and under the same terms, with AGTATTAA the figure was 11 upbm affinity estimate (log intensity, higher = more binding, comparable within an allelic series). On the same count and under the same terms, with GTATTAGA the figure was 10.7 upbm affinity estimate (log intensity, higher = more binding, comparable within an allelic series); with AGCATTAA, 10.9 upbm affinity estimate (log intensity, higher = more binding, comparable within an allelic series); with GTCTTAAC, 10.3 upbm affinity estimate (log intensity, higher = more binding, comparable within an allelic series). On to CTTAAGAC, for which, in the test with CRX, the binding signal was 10.7 upbm affinity estimate (log intensity, higher = more binding, comparable within an allelic series).

For the sequence ATTAAGAC, the binding signal with CRX was 11 upbm affinity estimate (log intensity, higher = more binding, comparable within an allelic series). Same read-out and setting: under AGGCTTAG stands 11.6 upbm affinity estimate (log intensity, higher = more binding, comparable within an allelic series). Turning to CTAAGCTC, the binding signal with CRX is 11.1 upbm affinity estimate (log intensity, higher = more binding, comparable within an allelic series). On to GTCAACAA, for which, in the test with ALX1, the binding signal is 7.43 upbm affinity estimate (log intensity, higher = more binding, comparable within an allelic series). For the sequence CCATTAGA, the binding signal with HOXA4 was 10.6 upbm affinity estimate (log intensity, higher = more binding, comparable within an allelic series). On to CTATATTA, for which the binding signal with ALX3 was 8.73 upbm affinity estimate (log intensity, higher = more binding, comparable within an allelic series).

Take AAATACCA: the binding signal in the test with HOXA2 is 9.01 upbm affinity estimate (log intensity, higher = more binding, comparable within an allelic series). Still for that read-out and setting: with GACACTAA the figure was 9.38 upbm affinity estimate (log intensity, higher = more binding, comparable within an allelic series). On to AATTGACC, for which the binding signal in the test with NKX2-5 was 10.6 upbm affinity estimate (log intensity, higher = more binding, comparable within an allelic series).

Take GGAGAGTA: the binding signal in the test with NKX3-2 [2] was 11.6 upbm affinity estimate (log intensity, higher = more binding, comparable within an allelic series).

On to CCCTCAAA, for which the binding signal with NKX3-2 [2] is 11.6 upbm affinity estimate (log intensity, higher = more binding, comparable within an allelic series).
